# The supplement of paper PMC13380429
# Unmarked numbers belong to inactive results.
# System: Vero E6 infected with SARS-CoV-2
# Test: inhibition of SARS-CoV-2 cytopathic effect; higher = more antiviral protection, active = above 15
# Details: 48 h
SMILES,inhibition of SARS-CoV-2 cytopathic effect (1 nM) [%],inhibition of SARS-CoV-2 cytopathic effect (8.33 nM) [%],inhibition of SARS-CoV-2 cytopathic effect (100 nM) [%],inhibition of SARS-CoV-2 cytopathic effect (833.33 nM) [%],inhibition of SARS-CoV-2 cytopathic effect (10000 nM)
Cc1cccc(C)c1OCC(=O)N[C@@H](Cc1ccccc1)[C@@H](O)C[C@H](Cc1ccccc1)NC(=O)[C@H](C(C)C)N1CCCNC1=O [Lopinavir],0.81,-0.07,0.62,-0.42,6.72%
O=C(O)CNC(=O)c1nc(Cl)c2ccccc2c1O,0.76,0.65,4.78,2.19,-0.7%
CC(=O)Nc1ccc(OC(C)=O)cc1 [diacetamate],-0.51,0.65,3.04,0.82,2.03%
NC[C@@](O)(c1ccc(Cl)cc1)c1ccc(-c2cn[nH]c2)cc1,-0.97,1,-2.8,-3.57,-13.7%
N[C@@H](CS)C(=O)O [L-cysteine],1.7,-1.19,-0.65,-1.16,-5.76%
CC1=CC[C@@H](C(C)(C)O)C[C@@H]1O [sobrepin],-10,-11.1,-11.4,-13.5,-10.4%
CC(C)(C#N)c1cc(Cn2cncn2)cc(C(C)(C)C#N)c1 [anastrozole],-1.6,0.38,-0.32,-1.74,-0.89%
CN1C(=O)C(F)=C[C@]2(C)[C@H]3CC[C@]4(C)[C@@H](C(=O)NCc5nc6cccnc6[nH]5)CC[C@H]4[C@@H]3CC[C@@H]12,0.34,-0.43,-0.05,2.35,1.08%
N=C(N)Nc1ccc(Cl)cc1 [4-chlorophenylguanidine],0.9,1.22,0.63,-0.99,0.95%
O=C1c2ccccc2-n2c1nc1ccccc1c2=O [tryptanthrin],3.12,-0.23,0.33,0.62,0.39%
COc1cc(NS(=O)(=O)c2ccc(N)cc2)nc(OC)n1 [sulphadimethoxine],-0.84,-2.06,2.74,-1.94,-0.74%
O=C(O)CCN(O)C(=O)CCCCCCCCC1CC1,2.3,-1.05,1.09,4.48,5.29%
O=C(Nc1cccnc1)N1CCC(Cc2cccc(Oc3ccc(C(F)(F)F)cn3)c2)CC1,0.55,-2.38,-1.02,3.15,-28.6%
CCc1cc2cc(OC)c(OC)cc2c(Cc2ccccc2)n1 [moxaverine],3.28,0.47,0.44,0.83,4.26%
CC(C)c1ccc(C(=O)N=C(N)N)cc1S(C)(=O)=O [cariporide],0.61,4.56,2.44,1.5,-0.17%
COC(=O)[C@H](NC(=O)c1cc(-c2ccccc2)nc2ccccc12)c1ccccc1,2.67,2.5,0.38,0.39,1.12%
C[N+](C)(C)CC#CCN1CCCC1=O [oxotremorine-M],-3.6,-0.15,2.23,-2.21,0.38%
Cn1cc(-c2ccc(F)c(C(F)(F)F)c2)nc1C1CCN(c2ncnc3[nH]ncc23)CC1,0.45,-0.64,-1.2,-2.86,-3.92%
COc1cc(N2CCC(N)CC2)ccc1Nc1ncc(Cl)c(-c2c[nH]c3ccccc23)n1,-1,0.49,-1.87,-3.58,-8.45%
Cn1ncc2c(N3CCOCC3)nc(-c3cccc(O)c3)nc21,-0.24,-1.45,0.03,1.57,-0.01%
O=C(CBr)N1CC([N+](=O)[O-])([N+](=O)[O-])C1,1.69,-0.07,-1.43,-1.12,0.95%

SMILES,inhibition of SARS-CoV-2 cytopathic effect (1 nM) [%],inhibition of SARS-CoV-2 cytopathic effect (8.33 nM) [%],inhibition of SARS-CoV-2 cytopathic effect (100 nM) [%],inhibition of SARS-CoV-2 cytopathic effect (833.33 nM) [%],inhibition of SARS-CoV-2 cytopathic effect (10000 nM)
CCOCCn1c(N2CCCN(C)CC2)nc2ccccc21 [emedastine],-2.21,0.36,-2.49,1.46,-0.01%
CC(CN(C)C)C(C)(O)Cc1ccc(Cl)cc1 (stereo not given) [clobutinol],-0.23,2.65,1.61,-3.1,-0.69%
CCc1c2c(nc3ccc(OC(=O)N4CCC(N5CCCCC5)CC4)cc13)-c1cc3c(c(=O)n1C2)COC(=O)[C@]3(O)CC [irinotecan],-2.2,1.89,1.85,1.56,-0.23%
Cn1cnnc1Sc1c([N+](=O)[O-])ncn1C,3.11,1.9,2.13,5,2.84%
N=C(N)NC(=N)Nc1ccccc1 [1-phenylbiguanide],-1.07,-0.09,0.97,1.34,-1.5%
N=C(N)c1ccc(N2CCN(C3CCN(CC(=O)O)CC3)CC2)cc1,-1.25,0.6,0.06,-0.33,1.5%
CN(C)c1ccc(/C=C2\CCCN=C2c2cccnc2)cc1 [DMAB-anabaseine],-2.66,-1.76,0.68,4.31,-5.07%
O=C(/C=C/c1ccc(O)cc1)c1ccc(O)cc1O [isoliquiritigenin],-2.47,-0.17,1.21,0.63,10.8%
C[C@@H](N)[C@H]1CC[C@H](C(=O)Nc2ccncc2)CC1,-2.16,-4.44,-2.01,2.02,-3.54%
N=C1CCCN1Cc1[nH]c(=O)[nH]c(=O)c1Cl [tipiracil],2.52,2.02,0.58,-1.37,2.84%
O=C(N[C@H]1CCN(C(=O)c2cc(C(F)(F)F)cc(C(F)(F)F)c2)[C@H](Cc2ccc(Cl)cc2)C1)c1ccnc2ccccc12,-1.66,-1.32,1.01,2.87,0.89%
O[C@H]1[C@H]2[C@H](O)CCCN2C[C@H]1O [swainsonine],-4.09,2.85,1.87,-1.43,-5.03%
COc1c(N2CCNC(C)C2)c(F)cc2c(=O)c(C(=O)O)cn(C3CC3)c12 (stereo not given) [gatifloxacin],-0.1,1.9,0.16,0.37,-2.52%
CC(C)(O)C(=O)Nc1ccc([N+](=O)[O-])c(C(F)(F)F)c1 [2-hydroxyflutamide],0.48,0.38,-0.65,-2.57,-4.93%
CC(=O)N1CCC(C(=O)N(CCCN2CCC(Cc3ccc(C(N)=O)cc3)CC2)c2ccc(C)c(Cl)c2)CC1,0.74,-0.02,-0.6,0.17,2.52%
COc1cc2c(NC3CCN(C(C)C)CC3)nc(N3CCC(F)(F)CC3)nc2cc1OCCCN1CCCC1,-0.61,0.14,3.08,0.9,68.5% (active)
COc1ccc(-c2cc(=O)c3c(O)c(OC)c(O)cc3o2)cc1OC [eupatilin],1.23,-0.46,0.38,1.92,2.58%
c1cc(-c2sc(-c3ccncc3)c(-c3ccncc3)c2-c2ccncc2)ccn1,-1.78,-0.14,-3.51,-4.39,-5.36%
Cc1cccc(C)c1NC(=O)CN1CCCC1=O [nefiracetam],-0.7,0.26,-2.77,1.22,-6.8%
CC(N)Cc1c[nH]c2ccc(OCc3cccs3)cc12 (stereo not given),0.71,-0.24,0.67,-1.65,-3.56%
CCN(CC)CC1CCN(c2ncc3ncnc(Nc4ccc(F)c(Cl)c4)c3n2)CC1,1.37,1.44,-3,-7.12,21.6% (active)
